This is an account of results in PubChem BioAssay.

What is called inhibition is the relative decrease from the control value, in per cent. As a reminder, the viability is a per cent measure of how many cells are alive, often set against a control.

For part of these data: Results with a measured potency or affinity are listed apart. Active and inactive are the calls of the source. Unless noted, the rule behind the calls is not given here. Peptide text beside a SMILES is read from it. * marks the point of attachment. For = O=C*

The target of experiment [1] is 6-phosphogluconate dehydrogenase, decarboxylating (Homo sapiens) (UniProt P52209). The experiment in a line: inhibition of human phosphogluconate dehydrogenase – biochemical, recombinant enzyme, NADPH absorbance, primary screen (AID 1159550;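 active = at least 20% inhibition of 6-phosphogluconate dehydrogenase activity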). Particulars: recombinant 6PGD, NADPH absorbance 341 nm; at 10 µM; stronger effect = higher value.
Sequence of 6-phosphogluconate dehydrogenase, decarboxylating (Homo sapiens) (P52209 whole entry, looked up, the tested form may be a part): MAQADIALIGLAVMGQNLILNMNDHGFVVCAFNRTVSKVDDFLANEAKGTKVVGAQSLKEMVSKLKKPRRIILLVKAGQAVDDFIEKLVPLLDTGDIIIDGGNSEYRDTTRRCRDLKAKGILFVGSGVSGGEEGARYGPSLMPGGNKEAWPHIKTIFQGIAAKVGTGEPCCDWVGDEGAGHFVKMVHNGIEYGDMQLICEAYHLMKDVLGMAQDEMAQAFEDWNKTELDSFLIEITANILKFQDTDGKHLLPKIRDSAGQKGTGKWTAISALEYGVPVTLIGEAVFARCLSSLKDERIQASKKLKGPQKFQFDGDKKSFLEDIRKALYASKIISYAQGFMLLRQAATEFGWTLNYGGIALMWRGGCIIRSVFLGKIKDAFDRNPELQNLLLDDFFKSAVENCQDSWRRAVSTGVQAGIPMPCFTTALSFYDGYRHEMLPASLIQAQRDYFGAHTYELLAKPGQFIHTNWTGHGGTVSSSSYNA
The target of experiment [2] is Mitogen-activated protein kinase 7 (Homo sapiens) (UniProt Q13164). The experiment is described as follows: Gal4-ERK5 driven luciferase induction – cell-based, HTS, primary screen (AID 1508626;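 active = luciferase signal above three times the same-plate solvent-only control wells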;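 note: luciferase driven by Gal4-ERK5 fusion binding five Gal4 sites before minimal TATA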). Particulars: HeLa Gal4-ERK5 transactivation, 18 h, at 5 µM, stronger effect = higher value.
Sequence of Mitogen-activated protein kinase 7 (Homo sapiens) (Q13164 whole entry, looked up, the tested form may be a part): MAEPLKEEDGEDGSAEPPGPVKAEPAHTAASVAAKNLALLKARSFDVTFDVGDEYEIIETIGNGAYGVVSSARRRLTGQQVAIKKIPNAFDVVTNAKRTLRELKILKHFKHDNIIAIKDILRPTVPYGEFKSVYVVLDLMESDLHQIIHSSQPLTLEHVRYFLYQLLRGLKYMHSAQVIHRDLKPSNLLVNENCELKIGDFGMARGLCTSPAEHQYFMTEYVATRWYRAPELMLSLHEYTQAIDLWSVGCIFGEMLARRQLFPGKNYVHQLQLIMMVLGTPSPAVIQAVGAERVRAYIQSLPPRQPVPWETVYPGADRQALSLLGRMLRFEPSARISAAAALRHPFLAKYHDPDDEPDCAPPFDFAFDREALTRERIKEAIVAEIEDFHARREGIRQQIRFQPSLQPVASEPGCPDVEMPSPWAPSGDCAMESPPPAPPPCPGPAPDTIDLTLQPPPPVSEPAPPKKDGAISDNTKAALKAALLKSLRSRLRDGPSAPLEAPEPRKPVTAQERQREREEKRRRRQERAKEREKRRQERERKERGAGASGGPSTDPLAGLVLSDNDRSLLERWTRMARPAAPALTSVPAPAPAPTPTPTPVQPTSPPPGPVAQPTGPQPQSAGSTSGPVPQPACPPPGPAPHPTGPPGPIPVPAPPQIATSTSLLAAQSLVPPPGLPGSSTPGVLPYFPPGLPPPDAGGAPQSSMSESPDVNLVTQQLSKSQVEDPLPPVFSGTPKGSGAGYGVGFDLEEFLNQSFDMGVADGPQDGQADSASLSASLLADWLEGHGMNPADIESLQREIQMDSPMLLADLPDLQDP
A short description of experiment [3]: blockers of polyQ-driven CASP3 activation – cell-based (AID 1583). Particulars: polyglutamine-induced caspase-3 activation, cell assay; stronger effect = higher value;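 tested at 10 µM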.
A short description of experiment [4]: yeast 75Q aggregation reduction – 75Q-TubU reporter (AID 1593). Particulars: Yeast 75Q polyglutamine aggregation reporter.
Experiment [5] can be described thus: restoration of touch response, mutant HTT neurons – whole organism, C. elegans mechanosensory neurons, N-terminal huntingtin (AID 1599). Particulars: C. elegans polyQ-huntingtin mechanosensory neurons, stronger effect = higher value.
The nature of experiment [6]: blockers of cytochrome c efflux from mitochondria – biochemical, purified mitochondria (AID 1603).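 Note: mouse liver mitochondria challenged with calcium chloride; signal normalized to the plate average as 100%.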 Particulars: stronger effect = lower value.
Experiment [7] in a line: polyglutamine aggregate formation blockers (AID 1604). Particulars: polyglutamine-induced protein aggregation inhibition assay; stronger effect = higher value; tested at 2.5 µM.
The nature of experiment [8]: glutamate transport activators, MN-1 cells, MN-1 cell line (AID 1612).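 Note: tested at 1 µM final; 0% = mean of DMSO vehicle wells on each plate; positive means more glutamate uptake than control and negative means less.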 Particulars: MN-1 motor neuron cells, stronger effect = higher value.
Experiment [9] can be described thus: GFP-Q80 aggregate reduction, neuronal-like cells, cell-based, NGF-treated PC12, GFPQ80 (AID 1614).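 Note: lower means fewer inclusions and 0 means no inclusions at all.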 Particulars: PC12 NGF-treated GFP-polyQ80 inclusion reduction.
Experiment [10] is described as follows: 75Q-TubH aggregate inhibition, S. cerevisiae, yeast (AID 1616). Particulars: S. cerevisiae 75Q-TubH polyglutamine aggregation suppression; stronger effect = higher value.
Experiment [11] in a line: P. berghei load reduction in hepatocytes – cell-based, HepG2, luciferase luminescence, HepG2 viability, primary screen (AID 624349; in the data active = parasite load remaining mostly below about 12%, no sharp cut-off; inactive = mostly above about 10%;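 note: 100% = mean of DMSO negative control wells on the same plate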). Particulars: P. berghei liver stage in HepG2, luciferase luminescence, concentration not given here; parasite load remaining: stronger effect = lower value; viability: measured here: HepG2 viability without parasites.
The target of experiment [12] is Calcium-dependent protein kinase 1 (Plasmodium falciparum (isolate 3D7)) (UniProt P62344). The experiment is described as follows: PfCDPK1 kinase inhibitors, biochemical, TCAMS library (AID 1159585; cut-off not given, nearly all actives have IC50 up to about 0.98 µM;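 note: inhibitors leave more ATP so luminescence rises with inhibition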). Particulars: recombinant PfCDPK1, Kinase-Glo ATP depletion luminescence. (Kinase-Glo measures the ATP left after a reaction by luminescence.)
Sequence of Calcium-dependent protein kinase 1 (Plasmodium falciparum (isolate 3D7)) (P62344 whole entry, looked up): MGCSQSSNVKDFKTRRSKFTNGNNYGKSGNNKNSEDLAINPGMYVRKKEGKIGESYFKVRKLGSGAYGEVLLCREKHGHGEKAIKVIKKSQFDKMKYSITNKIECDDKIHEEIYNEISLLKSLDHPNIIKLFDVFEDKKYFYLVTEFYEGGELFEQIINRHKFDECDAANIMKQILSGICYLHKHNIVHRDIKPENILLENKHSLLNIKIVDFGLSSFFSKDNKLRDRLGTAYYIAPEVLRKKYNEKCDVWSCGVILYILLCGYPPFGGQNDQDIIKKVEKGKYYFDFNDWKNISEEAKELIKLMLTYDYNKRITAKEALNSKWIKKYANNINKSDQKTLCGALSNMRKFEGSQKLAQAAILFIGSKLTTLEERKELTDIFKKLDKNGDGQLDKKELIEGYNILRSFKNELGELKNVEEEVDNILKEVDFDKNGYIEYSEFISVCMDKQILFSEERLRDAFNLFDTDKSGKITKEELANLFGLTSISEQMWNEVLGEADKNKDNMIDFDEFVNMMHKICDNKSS
The target in experiment [13] is Plasmodium falciparum protein kinase 6 (PK6, PF3D7_1337100) (UniProt Q8IDW1). The experiment is described as follows: PfPK6 kinase inhibitors, biochemical, TCAMS library (AID 1159586). Particulars: recombinant PfPK6, Kinase-Glo ATP depletion luminescence.
Sequence of Plasmodium falciparum protein kinase 6 (PK6, PF3D7_1337100) (Q8IDW1 1-305): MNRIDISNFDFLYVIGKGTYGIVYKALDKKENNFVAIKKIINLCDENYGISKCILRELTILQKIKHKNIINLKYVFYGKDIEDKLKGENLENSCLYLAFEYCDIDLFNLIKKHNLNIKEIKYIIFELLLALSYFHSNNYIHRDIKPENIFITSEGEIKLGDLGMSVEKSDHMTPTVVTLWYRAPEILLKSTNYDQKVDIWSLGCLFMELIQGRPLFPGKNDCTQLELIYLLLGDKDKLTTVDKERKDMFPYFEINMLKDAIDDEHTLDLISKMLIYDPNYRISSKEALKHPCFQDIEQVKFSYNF
Experiment [14] concerns the target Protein kinase 7 (PK7), Plasmodium falciparum 3D7 (PF3D7_0213400) (UniProt Q7YTF7). The experiment is described as follows: inhibition of Plasmodium PK7 catalytic activity – biochemical, TCAMS antimalarial set, Kinase-Glo luminescence (AID 1159587). Particulars: recombinant PfPK7, Kinase-Glo ATP depletion luminescence.
Experiment [15] addresses Calcium-dependent protein kinase 4 (Plasmodium falciparum (isolate 3D7)) (UniProt Q8IBS5). The experiment in a line: PfCDPK4 kinase inhibitors, biochemical, TCAMS library (AID 1159588; cut-off not given, nearly all actives have IC50 up to about 0.91 µM). Particulars: recombinant PfCDPK4, Kinase-Glo ATP depletion luminescence.

Sequence of Calcium-dependent protein kinase 4 (Plasmodium falciparum (isolate 3D7)) (Q8IBS5 whole entry, looked up): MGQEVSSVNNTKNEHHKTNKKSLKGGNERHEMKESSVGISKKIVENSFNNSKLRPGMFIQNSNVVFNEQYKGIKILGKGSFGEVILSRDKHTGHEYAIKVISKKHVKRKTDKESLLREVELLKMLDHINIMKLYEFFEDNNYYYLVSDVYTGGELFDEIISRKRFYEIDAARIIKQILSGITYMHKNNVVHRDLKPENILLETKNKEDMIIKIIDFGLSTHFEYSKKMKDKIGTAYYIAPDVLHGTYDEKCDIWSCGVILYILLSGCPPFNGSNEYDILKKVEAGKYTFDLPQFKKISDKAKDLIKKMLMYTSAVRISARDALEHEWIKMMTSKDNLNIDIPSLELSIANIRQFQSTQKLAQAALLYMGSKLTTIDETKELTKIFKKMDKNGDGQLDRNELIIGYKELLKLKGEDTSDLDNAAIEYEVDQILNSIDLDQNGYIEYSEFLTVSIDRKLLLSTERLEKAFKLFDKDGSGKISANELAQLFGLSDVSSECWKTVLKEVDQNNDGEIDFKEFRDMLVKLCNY
Sequence of Protein kinase 7 (PK7), Plasmodium falciparum 3D7 (PF3D7_0213400) (Q7YTF7 1-343): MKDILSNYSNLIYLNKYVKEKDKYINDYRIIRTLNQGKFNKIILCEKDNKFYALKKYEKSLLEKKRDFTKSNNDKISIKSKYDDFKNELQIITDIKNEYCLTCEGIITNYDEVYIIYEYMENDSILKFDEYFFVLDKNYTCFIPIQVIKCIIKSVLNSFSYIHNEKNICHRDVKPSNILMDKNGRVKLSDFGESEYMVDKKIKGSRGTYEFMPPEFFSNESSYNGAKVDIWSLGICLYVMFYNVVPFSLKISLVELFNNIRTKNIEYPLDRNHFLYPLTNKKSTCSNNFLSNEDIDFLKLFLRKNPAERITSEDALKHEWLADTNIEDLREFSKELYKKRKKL

Regarding `CC1(C)CC[C@]2(C)CC[C@]3(C)C(=CC[C@@H]4[C@@]5(C)CC[C@H](O)C(C)(C)[C@@H]5CC[C@]43C)[C@@H]2C1`, the inhibition in experiment [1] is 10.2% (inactive). Besides, in experiment [2], the luciferase signal was 20 AU (inactive).
Turning to `CSCCC(NC=O)C(=O)NC(Cc1ccccc1)C(=O)O` (stereo not drawn) (For-Met-Phe-OH; configuration not given here), the inhibition was 0.6% in experiment [3] and 6.92% (inactive) in experiment [1]. In experiment [4], this molecule registered a score of 1.4. In experiment [5], this molecule gave a rescue above control of 4.29. Also, the cytochrome c release ratio in experiment [6] worked out at 1.19. For the same molecule, in experiment [7], the inhibition of aggregation stood at 59.3%. For the same molecule, the glutamate uptake change in experiment [8] is 0%. Moreover, the inclusion score in experiment [9] was 2. The molecule further returned an aggregation suppression score in experiment [10] of 0.985.
As to `NC(N)=NCCC[C@@H](NC(=O)[C@@H](N)Cc1ccc(O)cc1)C(=O)O`, the inhibition in experiment [3] was -8.49%; in [1] it was 7.11% (inactive). For the same molecule, the score in experiment [4] is 1.34. This molecule had a rescue above control in [5] of 13.2. Besides, the cytochrome c release ratio in [6] is 0.94. For the same molecule, the inhibition of aggregation in experiment [7] amounted to 77%. The glutamate uptake change in experiment [8] stood at 17.2%. The same molecule yielded an inclusion score in experiment [9] of 2. Further, the aggregation suppression score in experiment [10] was determined as 1.22.
`COC(=O)[C@]1(C)CCC[C@]2(C)c3ccc(C(C)C)cc3C(=O)CC12` (stereo partly specified): in experiment [1], the inhibition was 13.7% (inactive). Besides, in experiment [2], the luciferase signal is 32 AU (inactive).
For the molecule `CSCCC(NC=O)C(=O)NC(CC(C)C)C(=O)NC(Cc1ccccc1)C(=O)O` (stereo unspecified), in experiment [4], the score came to 1. The molecule further displayed a rescue above control in experiment [5] of 6.28. In addition, the cytochrome c release ratio in experiment [6] is 1.31. Besides, the inhibition of aggregation in [7] came to 53.9%. In addition, the glutamate uptake change in [8] came out at 14.5%. This molecule had an inclusion score in experiment [9] of 1. Further, the aggregation suppression score in experiment [10] stood at 1.49. For the same molecule, in [1], the inhibition is 3.38% (inactive).
Take `Cc1cc(O)c2c(c1O)C(=O)c1c(O)cc(C)c(O)c1C2=O`: the inhibition in [1] was 2.78% (inactive). Also, in experiment [2], the luciferase signal is 48 AU (inactive).
In the case of `COc1c(-c2ccccc2)oc2c(ccc3occc32)c1=O`, the inhibition in experiment [1] is -3.15% (inactive). The luciferase signal in experiment [2] was 36 AU (inactive).
In the case of `COC1=C[C@@H](C)[C@@H]2C[C@H]3OC(=O)C[C@H]4C(C)=C(OC)C(=O)[C@H]([C@@]2(C)C1=O)[C@@]34C`, the inhibition in [1] was -9.87% (inactive). In [2], the luciferase signal was 40 AU (inactive).
With `COC(=O)c1c(C)cc(OC)cc1O`, the inhibition in experiment [1] is -8.1% (inactive). For the same molecule, in [2], the luciferase signal is 32 AU (inactive).
On to `CCOC(=O)C(Cc1ccc(O)cc1)NC(C)=O` (stereo unspecified), for which the inhibition in experiment [3] was -16.6%; in experiment [1] it was -22.2% (inactive). The molecule further showed a score in experiment [4] of 1.58. Also, in experiment [5], the rescue above control was 3.83. In experiment [6], the cytochrome c release ratio is 0.88. Further, the inhibition of aggregation in experiment [7] was -1.73%. In addition, in experiment [8], the glutamate uptake change is -5.84%. This molecule returned an inclusion score in experiment [9] of 2. Moreover, the aggregation suppression score in [10] was 0.981. Moreover, the parasite load remaining in experiment [11] was 109% (inactive). In addition, the viability in [11] was found to be 69%. Also, the luciferase signal in experiment [2] is 72 AU (inactive).
On to `C[C@H]1[C@H](C)CC[C@]2(CO)CC[C@]3(C)C(=CC[C@@H]4[C@@]5(C)CC[C@H](O)C(C)(C)[C@@H]5CC[C@]43C)[C@H]12`, for which the inhibition in [1] is -50.4% (inactive). Also, in experiment [2], the luciferase signal was 52 AU (inactive).
`CC(=O)CC(=O)CCC(=O)O`: the inhibition in experiment [1] is 9.16% (inactive). For the same molecule, in experiment [2], the luciferase signal is 80 AU (inactive).
In the case of `CC1CCC(C(C)C)C(OC(=O)c2ccccc2)C1` (stereo unspecified), the inhibition in experiment [1] is 3.54% (inactive). In addition, in experiment [2], the luciferase signal is 48 AU (inactive).
As to `CN(C)C[C@H](O)[C@H](c1ccccc1)c1ccc(Cl)cc1`, the result in [12], in [13], in experiment [14] and in experiment [15] was inactive.
As for `COc1ccc(Nc2nc(N/N=C/c3cc(Br)c(O)cc3O)nc(Nc3ccc([N+](=O)[O-])cc3)n2)cc1`, the result in experiment [12], in experiment [13], in experiment [14] and in [15] was inactive.
As for `Oc1ccc(/C=N/NC(=S)Nc2cccc3ccccc23)c(O)c1`, the outcome in experiment [12], in experiment [13], in experiment [14] and in experiment [15] was inactive.
As for `CCC[C@@H]([C@H](CC1CCCCC1)C(=O)N[C@H](C(=O)Nc1nccc(N)n1)C(C)(C)C)N(O)C=O`, the outcome in experiment [12], in experiment [13], in experiment [14] and in experiment [15] was inactive.
`C/C(=N\O)C1=C(O)C(c2ccccc2)N(c2ccccc2)C1=O` (stereo unspecified): the outcome in [12], in experiment [13], in experiment [14] and in experiment [15] was inactive.
Take `Cc1cccc2[nH]c(-c3cccc(-c4cccc(NC(=O)Cc5ccc[n+]([O-])c5)c4)c3)nc12`: the outcome in experiment [12], in experiment [13], in [14] and in [15] was inactive.
For `C=CC[C@@H](C[C@H](O)[C@H](Cc1ccccc1)NC(=O)c1ccc(-n2cccn2)cc1)C(=O)NC1CCCCC1`, the outcome in experiment [12], in experiment [13], in [14] and in experiment [15] was inactive.
With `CCCCCC(C)C(C)c1cc(O)c2c(c1)OC(C)(C)C=C2c1cc[n+]([O-])cc1` (stereo unspecified), the outcome in [12], in [13], in experiment [14] and in [15] was inactive.
Turning to `O=C(Cc1ccc[n+]([O-])c1)Nc1cccc(-c2cccc(-c3nc4ccc(F)cc4[nH]3)c2)c1`, the result in experiment [12], in experiment [13], in experiment [14] and in [15] was inactive.
In the case of `Cc1[nH]c2ccccc2c1/C=N/Nc1nc(Nc2ccccc2)nc(Nc2ccccc2)n1`, the result in experiment [12], in experiment [13], in experiment [14] and in experiment [15] was inactive.
